Experiments:
Assay in all cases: log2 ratio of Biotin-Ahx-Ub-VS probe labelling (fragment/DMSO); higher = less target engagement (more negative = stronger competition), active = hit call of the paper (q ≤ 0.05, log2 ratio ≤ -1)
Details in all cases: compound concentration: 200 uM; treatment time: 3 h
USP34 = USP34 (UniProt Q70CQ2)
Procedure, shortened: (§1)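 Triplicate samples of HEK293T lysate, 495 µg each, received fragment at 200 µM or vehicle for 3 h, followed by Biotin-Ahx-Ub-VS (0.5 µM final) for 1 h. After NeutrAvidin enrichment of labelled DUBs and LysC/trypsin digestion, peptides were run by diaPASEF LC-MS/MS. The values are average log2 fragment/vehicle ratios from global-median-normalised Spectronaut label-free quantities, tested by unpaired t-test on proteins having ≥2 unique peptides.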

USP36 = target: T1, USP36 (UniProt Q9P275)
T1 sequence (whole entry): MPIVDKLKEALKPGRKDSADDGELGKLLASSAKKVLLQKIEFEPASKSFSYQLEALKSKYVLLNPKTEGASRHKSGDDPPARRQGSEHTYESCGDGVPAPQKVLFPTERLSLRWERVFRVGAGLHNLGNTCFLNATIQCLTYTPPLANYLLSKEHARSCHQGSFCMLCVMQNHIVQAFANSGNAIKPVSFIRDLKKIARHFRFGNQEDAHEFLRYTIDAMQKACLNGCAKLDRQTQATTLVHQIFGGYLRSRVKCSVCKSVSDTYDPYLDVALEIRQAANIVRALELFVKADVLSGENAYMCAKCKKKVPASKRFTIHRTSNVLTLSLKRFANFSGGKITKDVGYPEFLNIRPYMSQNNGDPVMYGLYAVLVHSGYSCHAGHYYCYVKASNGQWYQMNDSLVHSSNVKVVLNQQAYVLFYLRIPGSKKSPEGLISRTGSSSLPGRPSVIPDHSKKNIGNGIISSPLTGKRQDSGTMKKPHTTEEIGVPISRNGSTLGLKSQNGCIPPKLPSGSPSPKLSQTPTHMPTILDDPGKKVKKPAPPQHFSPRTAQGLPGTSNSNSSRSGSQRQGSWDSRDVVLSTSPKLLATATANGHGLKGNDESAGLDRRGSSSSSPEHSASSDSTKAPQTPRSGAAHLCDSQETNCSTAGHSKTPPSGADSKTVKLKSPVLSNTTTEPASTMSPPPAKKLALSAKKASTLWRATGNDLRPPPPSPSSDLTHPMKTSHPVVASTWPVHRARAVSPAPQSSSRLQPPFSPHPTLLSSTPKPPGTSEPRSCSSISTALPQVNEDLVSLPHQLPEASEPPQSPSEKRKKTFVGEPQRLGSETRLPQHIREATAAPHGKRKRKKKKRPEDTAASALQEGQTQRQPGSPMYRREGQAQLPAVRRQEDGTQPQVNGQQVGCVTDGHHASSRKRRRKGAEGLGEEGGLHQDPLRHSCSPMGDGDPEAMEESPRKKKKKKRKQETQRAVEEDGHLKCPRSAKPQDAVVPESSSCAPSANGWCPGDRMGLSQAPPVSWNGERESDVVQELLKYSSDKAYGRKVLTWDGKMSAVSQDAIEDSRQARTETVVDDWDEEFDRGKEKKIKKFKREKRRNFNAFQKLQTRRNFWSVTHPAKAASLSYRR
Procedure, shortened: as §1

USP38 = target: T2, USP38 (UniProt Q8NB14)
T2 sequence (whole entry): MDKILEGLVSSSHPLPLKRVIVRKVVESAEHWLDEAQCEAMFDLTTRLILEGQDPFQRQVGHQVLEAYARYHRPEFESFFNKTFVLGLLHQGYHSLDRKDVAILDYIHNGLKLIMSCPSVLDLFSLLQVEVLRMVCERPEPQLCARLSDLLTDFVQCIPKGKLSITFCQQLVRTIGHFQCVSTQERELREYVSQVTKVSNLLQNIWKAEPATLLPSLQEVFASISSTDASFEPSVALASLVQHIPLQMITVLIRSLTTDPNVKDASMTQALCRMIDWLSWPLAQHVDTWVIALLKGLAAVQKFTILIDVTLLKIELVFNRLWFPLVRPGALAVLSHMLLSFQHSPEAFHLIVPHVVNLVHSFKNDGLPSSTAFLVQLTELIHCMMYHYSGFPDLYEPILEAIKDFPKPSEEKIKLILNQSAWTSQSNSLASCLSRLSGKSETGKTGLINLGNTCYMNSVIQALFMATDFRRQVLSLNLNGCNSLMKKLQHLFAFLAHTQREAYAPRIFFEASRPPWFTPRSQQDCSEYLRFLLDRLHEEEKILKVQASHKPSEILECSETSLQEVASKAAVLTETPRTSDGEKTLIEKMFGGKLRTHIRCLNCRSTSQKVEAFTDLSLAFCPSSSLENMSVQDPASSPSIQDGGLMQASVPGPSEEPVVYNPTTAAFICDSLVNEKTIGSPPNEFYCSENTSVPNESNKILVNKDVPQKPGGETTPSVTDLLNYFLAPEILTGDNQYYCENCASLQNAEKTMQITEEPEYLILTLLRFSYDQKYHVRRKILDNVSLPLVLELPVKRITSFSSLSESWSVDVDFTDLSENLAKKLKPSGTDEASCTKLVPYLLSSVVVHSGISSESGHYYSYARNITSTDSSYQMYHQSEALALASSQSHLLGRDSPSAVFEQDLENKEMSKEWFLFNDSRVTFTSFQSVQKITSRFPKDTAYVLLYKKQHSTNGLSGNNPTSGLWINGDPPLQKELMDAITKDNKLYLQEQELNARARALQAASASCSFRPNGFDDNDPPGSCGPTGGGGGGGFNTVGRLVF
Procedure, shortened: as §1

USP39 = target: T3, USP39 (UniProt Q53GS9)
T3 sequence (whole entry): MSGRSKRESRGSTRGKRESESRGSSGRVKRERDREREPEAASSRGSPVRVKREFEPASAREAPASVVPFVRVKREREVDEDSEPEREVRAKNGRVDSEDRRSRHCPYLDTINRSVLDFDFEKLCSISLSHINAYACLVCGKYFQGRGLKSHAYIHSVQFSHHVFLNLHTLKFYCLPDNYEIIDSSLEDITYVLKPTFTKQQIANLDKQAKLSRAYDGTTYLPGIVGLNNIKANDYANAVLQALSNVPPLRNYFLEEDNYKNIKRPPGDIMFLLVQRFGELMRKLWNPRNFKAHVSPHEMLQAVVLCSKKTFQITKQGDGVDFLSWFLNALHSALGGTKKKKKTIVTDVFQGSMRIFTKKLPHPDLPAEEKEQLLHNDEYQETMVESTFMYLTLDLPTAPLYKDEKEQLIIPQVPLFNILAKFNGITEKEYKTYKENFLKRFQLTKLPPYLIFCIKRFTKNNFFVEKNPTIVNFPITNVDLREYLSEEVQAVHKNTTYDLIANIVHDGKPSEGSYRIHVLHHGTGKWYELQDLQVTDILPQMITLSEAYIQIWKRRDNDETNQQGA
Procedure, shortened: as §1

USP4 = target: T4, USP4 (UniProt Q13107)
T4 sequence (whole entry): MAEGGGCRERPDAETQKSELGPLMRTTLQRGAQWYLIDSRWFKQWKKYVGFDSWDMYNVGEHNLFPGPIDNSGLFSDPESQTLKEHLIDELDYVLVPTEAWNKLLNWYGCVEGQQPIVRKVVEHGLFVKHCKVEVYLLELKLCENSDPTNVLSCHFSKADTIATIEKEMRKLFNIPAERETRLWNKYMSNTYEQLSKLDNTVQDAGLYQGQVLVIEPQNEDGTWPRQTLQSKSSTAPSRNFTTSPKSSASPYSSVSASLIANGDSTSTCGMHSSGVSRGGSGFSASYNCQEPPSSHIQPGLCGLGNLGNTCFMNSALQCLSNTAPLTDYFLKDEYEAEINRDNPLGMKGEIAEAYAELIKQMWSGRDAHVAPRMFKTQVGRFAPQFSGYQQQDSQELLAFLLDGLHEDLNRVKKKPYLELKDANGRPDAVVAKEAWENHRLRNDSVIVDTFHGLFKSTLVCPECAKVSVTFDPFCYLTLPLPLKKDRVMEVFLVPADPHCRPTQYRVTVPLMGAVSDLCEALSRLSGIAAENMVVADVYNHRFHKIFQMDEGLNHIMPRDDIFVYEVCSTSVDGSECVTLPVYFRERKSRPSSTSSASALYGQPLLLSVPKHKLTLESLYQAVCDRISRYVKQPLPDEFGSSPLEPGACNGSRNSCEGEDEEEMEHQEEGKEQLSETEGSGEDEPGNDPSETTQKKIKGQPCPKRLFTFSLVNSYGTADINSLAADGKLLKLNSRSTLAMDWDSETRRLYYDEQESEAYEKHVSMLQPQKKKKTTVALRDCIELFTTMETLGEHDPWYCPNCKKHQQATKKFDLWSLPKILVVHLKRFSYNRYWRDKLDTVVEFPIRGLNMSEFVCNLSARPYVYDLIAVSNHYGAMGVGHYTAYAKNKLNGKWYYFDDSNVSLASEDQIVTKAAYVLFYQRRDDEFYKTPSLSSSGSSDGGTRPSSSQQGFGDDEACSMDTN
Procedure, shortened: as §1

Measured: log2 ratio of Biotin-Ahx-Ub-VS probe labelling

Sequence of USP34 (Q70CQ2 whole entry, the tested form may be a part): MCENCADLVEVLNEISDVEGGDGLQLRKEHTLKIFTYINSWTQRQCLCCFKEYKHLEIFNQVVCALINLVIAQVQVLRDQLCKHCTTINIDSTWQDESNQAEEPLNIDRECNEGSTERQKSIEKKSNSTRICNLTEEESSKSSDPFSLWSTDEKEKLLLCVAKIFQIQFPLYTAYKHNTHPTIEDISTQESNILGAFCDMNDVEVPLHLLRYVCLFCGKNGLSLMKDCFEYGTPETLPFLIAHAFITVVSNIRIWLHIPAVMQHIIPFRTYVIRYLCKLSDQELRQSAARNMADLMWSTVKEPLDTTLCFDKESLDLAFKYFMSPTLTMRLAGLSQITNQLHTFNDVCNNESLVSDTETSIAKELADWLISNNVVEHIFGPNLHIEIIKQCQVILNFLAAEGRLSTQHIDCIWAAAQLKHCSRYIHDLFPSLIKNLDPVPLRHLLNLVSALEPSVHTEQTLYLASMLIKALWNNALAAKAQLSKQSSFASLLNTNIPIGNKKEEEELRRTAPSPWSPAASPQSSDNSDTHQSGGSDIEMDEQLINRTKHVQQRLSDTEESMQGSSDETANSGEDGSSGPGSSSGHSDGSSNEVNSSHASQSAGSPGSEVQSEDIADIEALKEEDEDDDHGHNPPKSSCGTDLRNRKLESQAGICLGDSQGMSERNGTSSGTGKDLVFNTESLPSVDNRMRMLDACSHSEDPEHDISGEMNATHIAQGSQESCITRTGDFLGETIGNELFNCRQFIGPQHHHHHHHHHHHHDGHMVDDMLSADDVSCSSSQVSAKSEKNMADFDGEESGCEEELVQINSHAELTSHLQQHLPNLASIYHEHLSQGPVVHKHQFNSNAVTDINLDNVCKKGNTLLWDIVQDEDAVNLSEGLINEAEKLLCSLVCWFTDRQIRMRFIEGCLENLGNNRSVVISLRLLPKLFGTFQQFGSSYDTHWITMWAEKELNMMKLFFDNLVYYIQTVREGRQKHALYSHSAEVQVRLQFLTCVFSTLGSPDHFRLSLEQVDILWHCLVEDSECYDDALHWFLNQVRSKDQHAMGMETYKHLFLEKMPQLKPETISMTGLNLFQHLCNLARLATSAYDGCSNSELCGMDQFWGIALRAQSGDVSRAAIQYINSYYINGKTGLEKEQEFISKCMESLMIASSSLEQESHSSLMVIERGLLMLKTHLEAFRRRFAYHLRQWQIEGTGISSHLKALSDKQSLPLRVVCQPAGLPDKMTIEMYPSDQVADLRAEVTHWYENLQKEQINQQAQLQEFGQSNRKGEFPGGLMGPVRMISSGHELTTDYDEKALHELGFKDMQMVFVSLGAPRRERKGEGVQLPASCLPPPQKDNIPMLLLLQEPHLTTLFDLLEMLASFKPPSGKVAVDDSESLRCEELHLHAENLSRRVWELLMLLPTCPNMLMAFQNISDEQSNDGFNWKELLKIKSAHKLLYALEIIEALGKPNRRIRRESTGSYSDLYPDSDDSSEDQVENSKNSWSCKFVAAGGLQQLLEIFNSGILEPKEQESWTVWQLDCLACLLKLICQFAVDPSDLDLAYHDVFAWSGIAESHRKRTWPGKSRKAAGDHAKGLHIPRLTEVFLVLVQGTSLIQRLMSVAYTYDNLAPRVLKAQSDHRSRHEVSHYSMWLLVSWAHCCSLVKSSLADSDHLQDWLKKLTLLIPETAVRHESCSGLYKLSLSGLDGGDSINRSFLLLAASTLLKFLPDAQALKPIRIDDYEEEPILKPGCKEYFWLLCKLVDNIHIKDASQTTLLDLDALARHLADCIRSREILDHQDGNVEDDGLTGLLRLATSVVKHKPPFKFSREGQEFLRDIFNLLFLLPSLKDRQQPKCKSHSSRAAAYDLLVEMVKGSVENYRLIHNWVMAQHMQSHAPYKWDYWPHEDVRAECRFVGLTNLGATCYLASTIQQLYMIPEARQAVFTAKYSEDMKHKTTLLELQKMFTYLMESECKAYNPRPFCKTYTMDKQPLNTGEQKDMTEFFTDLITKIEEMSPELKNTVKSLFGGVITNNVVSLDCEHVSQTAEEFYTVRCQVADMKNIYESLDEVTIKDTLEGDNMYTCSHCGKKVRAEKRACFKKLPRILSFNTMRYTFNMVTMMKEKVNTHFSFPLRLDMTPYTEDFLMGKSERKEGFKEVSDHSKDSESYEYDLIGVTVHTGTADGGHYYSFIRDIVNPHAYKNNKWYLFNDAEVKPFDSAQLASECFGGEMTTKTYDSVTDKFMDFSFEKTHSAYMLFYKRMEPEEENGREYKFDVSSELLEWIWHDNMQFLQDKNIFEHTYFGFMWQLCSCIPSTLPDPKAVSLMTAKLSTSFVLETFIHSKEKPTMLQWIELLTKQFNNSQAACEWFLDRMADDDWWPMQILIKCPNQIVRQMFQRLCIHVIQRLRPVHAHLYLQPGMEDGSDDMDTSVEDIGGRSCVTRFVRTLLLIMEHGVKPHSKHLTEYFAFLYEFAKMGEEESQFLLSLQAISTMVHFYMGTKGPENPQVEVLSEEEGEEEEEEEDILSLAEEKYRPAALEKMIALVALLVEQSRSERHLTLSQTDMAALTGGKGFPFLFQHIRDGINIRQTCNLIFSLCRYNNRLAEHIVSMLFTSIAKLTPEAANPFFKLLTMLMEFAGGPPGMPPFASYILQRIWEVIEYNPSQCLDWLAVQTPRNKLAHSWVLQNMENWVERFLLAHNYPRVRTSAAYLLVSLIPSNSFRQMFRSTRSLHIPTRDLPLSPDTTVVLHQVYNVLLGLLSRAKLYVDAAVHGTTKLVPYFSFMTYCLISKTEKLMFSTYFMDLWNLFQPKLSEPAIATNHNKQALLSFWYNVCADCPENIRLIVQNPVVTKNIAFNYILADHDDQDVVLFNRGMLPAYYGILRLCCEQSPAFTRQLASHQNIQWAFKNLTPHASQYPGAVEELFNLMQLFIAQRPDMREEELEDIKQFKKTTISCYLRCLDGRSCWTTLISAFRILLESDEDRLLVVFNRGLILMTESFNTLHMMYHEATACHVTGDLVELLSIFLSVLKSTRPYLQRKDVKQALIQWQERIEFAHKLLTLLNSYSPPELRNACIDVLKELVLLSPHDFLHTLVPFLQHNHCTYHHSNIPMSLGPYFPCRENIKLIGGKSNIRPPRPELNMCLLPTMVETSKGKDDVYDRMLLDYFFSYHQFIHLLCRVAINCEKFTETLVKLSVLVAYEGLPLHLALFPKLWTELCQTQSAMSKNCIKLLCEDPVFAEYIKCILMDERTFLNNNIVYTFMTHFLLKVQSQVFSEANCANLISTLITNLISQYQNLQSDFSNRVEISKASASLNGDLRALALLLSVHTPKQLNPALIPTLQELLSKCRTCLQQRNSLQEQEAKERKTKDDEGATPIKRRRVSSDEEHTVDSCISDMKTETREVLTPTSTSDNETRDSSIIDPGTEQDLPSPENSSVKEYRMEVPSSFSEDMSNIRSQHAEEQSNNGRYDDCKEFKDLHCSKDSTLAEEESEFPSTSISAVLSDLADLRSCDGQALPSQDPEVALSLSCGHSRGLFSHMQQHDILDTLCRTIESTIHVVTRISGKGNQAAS

NS(=O)(=O)c1ccc(Cl)c(NC(=O)CCl)c1
inactive: USP34 -0.381 | USP36 -0.132 | USP38 0.0479 | USP39 0.175 | USP4 -0.198
